Screen size: about 310,000 compounds; about 14,000 (4.5%) showed an effect of 50% or more. Effects have a minus sign here. For the sample, strong results were picked, then their nearest neighbours and some compounds at random.
What follows are molecules tested against human ether-à-go-go-related gene (hERG) potassium channel (human, UniProt Q12809) (assay: primary screen, population patch clamp on CHO cells stably expressing hERG; higher = less effect of the substance).
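Note: peak tail current of the secondary pulse compared with the same well before compound.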

Sequence of human ether-à-go-go-related gene (hERG) potassium channel (Q12809 whole entry, looked up): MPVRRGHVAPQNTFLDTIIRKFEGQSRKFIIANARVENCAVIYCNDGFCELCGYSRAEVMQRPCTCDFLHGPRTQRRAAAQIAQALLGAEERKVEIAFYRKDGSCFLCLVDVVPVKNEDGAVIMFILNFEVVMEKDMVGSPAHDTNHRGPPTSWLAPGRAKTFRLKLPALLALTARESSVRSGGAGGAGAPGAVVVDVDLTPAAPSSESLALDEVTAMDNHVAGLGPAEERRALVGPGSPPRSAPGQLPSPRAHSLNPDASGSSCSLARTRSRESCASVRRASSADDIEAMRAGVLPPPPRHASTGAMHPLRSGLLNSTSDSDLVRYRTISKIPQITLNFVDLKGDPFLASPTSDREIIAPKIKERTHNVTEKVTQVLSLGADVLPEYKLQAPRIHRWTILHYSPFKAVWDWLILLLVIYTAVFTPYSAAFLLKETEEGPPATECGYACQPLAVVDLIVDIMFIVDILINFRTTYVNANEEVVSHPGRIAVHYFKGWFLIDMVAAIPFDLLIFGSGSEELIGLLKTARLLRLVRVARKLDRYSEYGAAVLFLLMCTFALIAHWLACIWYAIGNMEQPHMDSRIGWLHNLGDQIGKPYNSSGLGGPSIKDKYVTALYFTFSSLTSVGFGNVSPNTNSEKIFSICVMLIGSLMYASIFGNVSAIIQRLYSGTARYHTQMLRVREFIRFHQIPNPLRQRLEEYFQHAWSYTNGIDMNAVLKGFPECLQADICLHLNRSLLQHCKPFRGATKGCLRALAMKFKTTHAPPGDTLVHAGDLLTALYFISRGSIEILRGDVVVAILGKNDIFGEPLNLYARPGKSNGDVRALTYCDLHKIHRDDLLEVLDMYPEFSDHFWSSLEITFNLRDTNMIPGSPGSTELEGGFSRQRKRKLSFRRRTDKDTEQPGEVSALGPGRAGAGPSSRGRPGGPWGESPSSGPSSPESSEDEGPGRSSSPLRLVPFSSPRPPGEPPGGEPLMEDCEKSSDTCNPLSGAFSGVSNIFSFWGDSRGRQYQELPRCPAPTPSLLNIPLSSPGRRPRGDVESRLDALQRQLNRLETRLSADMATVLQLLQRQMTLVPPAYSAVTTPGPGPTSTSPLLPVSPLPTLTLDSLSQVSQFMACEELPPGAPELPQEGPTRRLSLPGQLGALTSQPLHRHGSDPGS

Compound | hERG current change (%, negative = inhibition) at 10uM
CCCC(=O)Nc1ccc(Cl)c(NC(=O)c2ccc([N+](=O)[O-])cc2Cl)c1 | -51.2%
Fc1ccccc1C1c2[nH]c3ccccc3c2CCN1CCCn1cccn1 (stereo not drawn) | -46.4%
CCOC(=O)N1CCN(C(=O)COc2cc(=O)n(CC)c3ccccc23)CC1 | -17%
COc1cc2c(c(OC)c1OC)-c1ccc(O)c(=O)cc1C(NC(C)=O)CC2 (stereo not drawn) | 13.7%
CC(C)N1CCC(N2CCN(C/C=C/c3ccccc3)CC2CCO)CC1 (stereo not drawn) | -7.17%
COc1ccccc1CNS(=O)(=O)c1ccc(C)cc1 | 7.04%
CCn1c(SCC(=O)Nc2cc(S(=O)(=O)N3CCOCC3)ccc2OC)nnc1-c1ccncc1 | 13.8%
C/C(=N\N1CCN(C2c3ccccc3-c3ccccc32)CC1)c1cccnc1 | -2.47%
Cl.N=c1ccn(Cc2cccc(Cl)c2)cc1 | 2.03%
Cc1cc(OCC(=O)NCc2ccncc2)c2c(C)c(C)c(=O)oc2c1 | -40.6%
Cc1csc(NC(=O)C(C)Oc2ccc(Cl)cc2C)n1 (stereo not drawn) | -21%
CN(Cc1nc2ccccc2c(=O)[nH]1)C(=O)c1ccc(S(=O)(=O)N(C)C)cc1 | 4.04%
CS(=O)(=O)c1cccc(NC(=O)C2CCCN2S(=O)(=O)c2ccc(F)cc2)c1 (stereo not drawn) | 7.77%
O=C(O)CCc1n[nH]c(=S)[nH]c1=O | 5.81%
COCCN1CN=C(Nc2nc3ccccc3o2)NC1 | 13.5%
NS(=O)(=O)c1ccc(CCNC(=O)Nc2ccc(Cl)c(Cl)c2)cc1 | 15.3%
O=C(O)c1ccn(CSc2cc(Cl)ccc2Cl)n1 | 5.46%
CCOC(=O)c1ccccc1NC(=O)c1c(O)[nH]c(=S)[nH]c1=O | 15.6%
Nc1nc(N2CCOCC2)nc2ccccc12 | -19.7%
Cc1sc2nc(C(C)C)nc(SCC(=O)NCc3ccco3)c2c1C | 2.82%
Cc1ccccc1CN1CCc2cc([N+](=O)[O-])ccc21 | 19.1%
CC(C)(C)NS(=O)(=O)c1cccc(S(=O)(=O)c2cccc(S(=O)(=O)NC(C)(C)C)c2)c1 | -35.3%

Compound | hERG current change (%, negative = inhibition) at 10uM
COCCNc1ccc([N+](=O)[O-])cc1C(=O)Nc1cccc(C)n1 | -62.7%
Cc1ccc(-c2noc(CCC(=O)NCCCN3CCN(c4ccc(F)cc4)CC3)n2)cc1 | -66.8%
O=C(Nc1cccc(F)c1)c1cccc2c1C(=O)N(C1CCCCC1)C2 | 12.2%
CC(=O)Nc1ccc(N2C(=O)c3cccc4c(O)ccc(c34)C2=O)cc1 | 13.4%
Cc1cc(C)nc(SCCCNCc2ccc(Br)cc2)n1.Cl | -36.1%
O=C(NCCCN1CCOCC1)c1ccc(S(=O)(=O)Nc2cccc(C(F)(F)F)c2)cc1 | -12.8%
CCOC(=O)c1ccc(NC(=O)c2nc[nH]c2C(=O)N2CCN(c3ccccc3)CC2)cc1 | 3.29%
CN(CC(=O)Nc1cccc(F)c1)C(=O)c1ccc(NC2CC2)c([N+](=O)[O-])c1 | -68.5%
O=C(O)CC(NC(=O)c1ccco1)c1ccco1 (stereo not drawn) | 17.4%
CCCC(=O)Nc1sc2c(c1C#N)CCCC2 | 4.29%
CCOC(=O)c1cc2c(ccn2C)n1CC(=O)N1CCC(Cc2ccccc2)CC1 | -24.1%
COc1ccc(-c2nc(CN3CCCCC3c3cccnc3)c(C)o2)c(F)c1 (stereo not drawn) | -35.9%
O=C(c1ccc(S(=O)(=O)NCc2ccco2)cc1)N1CCN(c2ccc(F)cc2)CC1 | -31.5%
CSc1ccccc1NC(=O)CN(C)C(=O)C1CCN(C(=O)Nc2ccccc2)CC1 | -11.4%
CC1(C)CC2CC(C)(CN2C(=O)C23CCC(C)(C(=O)C2)C3(C)C)C1 (stereo not drawn) | -4.28%
O=C(NCc1ccc(F)cc1)c1cc2ccccc2o1 | -13.4%
Cc1cccc(N(CC(=O)NC2CCCCC2)C(=O)c2ccc(C)s2)c1 | -24.7%
O=C(c1ccc(F)cc1)N1CCCC(C(=O)N2CCCCC2)C1 (stereo not drawn) | 16.5%
Cc1c(-c2ccccc2)cn2c1-c1ccc(C)n1CC2 | -0.42%
Cc1c(NC(=O)CN2CCN(c3ccccc3)CC2)c(=O)n(-c2ccccc2)n1C | 9.86%
O=C(CCNS(=O)(=O)c1ccccc1C(F)(F)F)N1CCN(c2ccccc2O)CC1 | -26.9%
CC(Oc1ccc(-c2ccccc2)c(F)c1)c1ccn(S(=O)(=O)c2ccc(F)cc2)n1 (stereo not drawn) | 16%

Compound | hERG current change (%, negative = inhibition) at 10uM
O=C(c1ccc(Br)o1)N1CCN(c2ccc3nnc(-c4ccc(F)cc4)n3n2)CC1 | -46.4%
COc1ccc(C2(O)CN(c3ccc(C)cc3)C3=[N+]2CCCC3)cc1.[Br-] (stereo not drawn) | -37.5%
CCc1cccc2c(C(=O)COC(=O)c3cnc(C)cn3)c[nH]c12 | 2.87%
Br.O=C(CN1CCSC1=NCc1ccccc1)c1ccc(Cl)c(Cl)c1 | -17.7%
O=C(NCCc1c[nH]c2ccccc12)/C(=C\c1cccnc1)NC(=O)c1ccco1 | -65.1%
CCN1C(=O)CC(N2CCN(c3cccc(OC)c3)CC2)C1=O (stereo not drawn) | 14.1%
CC1CN(Cc2ccccc2)c2nc3c(c(=O)n(C)c(=O)n3C)n2C1 (stereo not drawn) | -36.1%
COc1ccc(CCN(C)C2CCCN(C(=O)CCSC)C2)cc1OC (stereo not drawn) | -57.2%
Cc1ccc(C(=O)N/C(=C\c2ccc(Cl)cc2)C(=O)NCC2CCCO2)cc1 (stereo not drawn) | -49%
CCn1ccnc1CN1CCCC(C(=O)c2cc(Cl)ccc2OC)C1 (stereo not drawn) | -73.3%
Cc1cc(=O)oc(C)c1C(=O)NCCNC(=O)c1c(C)cc(=O)oc1C | 3.85%
CCOCCCn1c(=N)c(C(=O)NCCN2CCOCC2)cc2c(=O)n3cccc(C)c3nc21 | -53.6%
O=C(NCCc1ccccc1)C1CCN(S(=O)(=O)c2cccs2)CC1 | -2.14%
CCCCCCCCCCOC(=O)Cn1c(COc2ccc(C)cc2)[n+](C)c2ccccc21.[Cl-] | -74.9%
S=C(Nc1ccccc1)NC1CCN(Cc2ccccc2)CC1 | -39.6%
COc1ccc(C)cc1S(=O)(=O)NCCc1ccccc1 | -28.3%
CCC1=C(C)CN(C(=O)NCCc2ccc(S(=O)(=O)NC(=O)NC3CCC(C)CC3)cc2)C1=O (stereo not drawn) | -13.5%
COC(=O)c1ccc(CN2CCN(CCCc3ccccc3)C(CCO)C2)cc1 (stereo not drawn) | -64.1%
CC(C)[C@H](NC(=O)c1ccco1)C(=O)NCc1ccccc1 | 25.1%
O=C(Nc1ccc(Cc2ccncc2)cc1)c1cccc([N+](=O)[O-])c1 | 13.6%
Cn1c(CCN2CCN(c3ccccn3)CC2)nc2cc(NS(=O)(=O)c3ccc(Cl)cc3)ccc21 | -84.3%
Cc1noc(C)c1S(=O)(=O)N1CCC(C(=O)NC2CCN(Cc3ccccc3)CC2)CC1 | -25%

Compound | hERG current change (%, negative = inhibition) at 10uM
Cc1ccc(-c2cc(C(=O)Nc3c(C)n(C)n(-c4ccccc4)c3=O)no2)cc1 | -25.3%
CSc1ccc(/C=C(\NC(=O)c2ccc(C)cc2)C(=O)Nc2cccc(C)c2)cc1 | 15.6%
CCN(CC)c1cc(C)c2cc(NC(=O)CNC(C)=O)ccc2n1 | -11.3%
Fc1ccccc1CSc1nnc(-c2cnccn2)n1Cc1ccco1 | -11.2%
O=C(NC1CCCC1)C(c1ccncc1)N(CCCN1CCOCC1)C(=O)c1ccc(-c2ccccc2)[nH]1 (stereo not drawn) | -61.1%
O=C(C1CCCN(S(=O)(=O)c2cccc3nonc23)C1)N1CCC(Cc2ccccc2)CC1 (stereo not drawn) | -30.9%
CCn1c(SCC(=O)N2CCc3ccccc32)nnc1-c1c[nH]c2ccccc12 | 11.8%
COc1ccc(-c2nnnn2C)cc1S(=O)(=O)Nc1ccc(C)cc1C | -7.53%
CC(C)C(NC(=O)C1CCCCC1)C(=O)N1CCN(c2ccc(F)cc2)CC1 (stereo not drawn) | -55.7%
CC(=O)Nc1ccc(S(=O)(=O)N(C)c2ccc(O)cc2)cc1 | 2.53%
COc1ccc(S(=O)(=O)NNC(=O)Nc2ccc(C)cc2C)c(OC)c1 | -1.37%
O=C(COc1ccc(S(=O)(=O)N2CCOCC2)cc1)N1CCN(Cc2ccc3c(c2)OCO3)CC1 | -10%
Cc1ccc(CN2CC(C(=O)Nc3nnc(SCc4c(Cl)cccc4Cl)s3)CC2=O)cc1 (stereo not drawn) | 14.1%
CCOc1ccccc1NC(=O)COC(=O)c1ccccc1SCC(=O)N1CCCC1 | 1.65%
Clc1ccc(-n2ncc3c(NCCN4CCOCC4)ncnc32)cc1 | -34.7%
Cc1cccnc1NC(=S)NCc1ccco1 | -2.97%
CS(=O)(=O)N(CC(=O)Nc1ccccc1C(=O)N1CCCC1)c1cccc([N+](=O)[O-])c1 | -13.2%
Cc1cc(C(=O)N2CCc3c([nH]c4ccccc34)C2c2c(F)cccc2Cl)no1 (stereo not drawn) | 5.46%
Cc1ccc(CN2CCN(Cc3nc4c(s3)CCCC4)CC2CCO)cc1 (stereo not drawn) | -55.3%
CC(NC(=O)Cn1ccsc1=N)C12CC3CC(CC(C3)C1)C2.Cl (stereo not drawn) | -34.4%
COc1ccc(Nc2c3c(nc4ccccc24)CCC3)cc1.Cl | -70.9%

Source: paper PMC4336329 (PLoS ONE, 2015)
